A short description of experiment [1]: resazurin metabolic signal in HepG2 cells – cell-based, resazurin fluorescence, 24 h, PK04 Diversity Set, profiling panel (AID 1172). Note: test concentration not given here. Conditions: HepG2 viability, higher = more signal. (Resazurin is reduced to fluorescent resorufin, in cell work by metabolically active cells.)
Experiment [2] can be described thus: budding yeast growth changes without added modifier – OD600, strain BY4716, 24 h, basal condition, primary screen (AID 1173). Conditions: S. cerevisiae BY4716 growth, OD600, 24 h; higher = more signal, called active from +8 up or from −8 down.
Experiment [3] in a line: viability profiling in MM1S myeloma cells – cell-based, resazurin fluorescence, basal, 24 h, PK04 Diversity Set, profiling panel (AID 1174). Note: test concentration not given here. Conditions: higher = more signal, called active from +8 up or from −8 down.
For experiment [4], the target named is Dihydroorotate dehydrogenase (quinone), mitochondrial (Plasmodium falciparum (isolate 3D7)) (UniProt Q08210). Description: inhibition of P. falciparum DHODH – biochemical, C-terminal His tag, absorbance 600 nm, primary screen (AID 1175).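 Note: recombinant parasite enzyme with a five histidine tag at its C terminus; test concentration not given here.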 Conditions: PfDHODH enzyme, DCIP absorbance 600 nm; higher = more signal, called active from +8 up or from −8 down.
Dihydroorotate dehydrogenase (quinone), mitochondrial (Plasmodium falciparum (isolate 3D7)), sequence (Q08210 whole entry, looked up): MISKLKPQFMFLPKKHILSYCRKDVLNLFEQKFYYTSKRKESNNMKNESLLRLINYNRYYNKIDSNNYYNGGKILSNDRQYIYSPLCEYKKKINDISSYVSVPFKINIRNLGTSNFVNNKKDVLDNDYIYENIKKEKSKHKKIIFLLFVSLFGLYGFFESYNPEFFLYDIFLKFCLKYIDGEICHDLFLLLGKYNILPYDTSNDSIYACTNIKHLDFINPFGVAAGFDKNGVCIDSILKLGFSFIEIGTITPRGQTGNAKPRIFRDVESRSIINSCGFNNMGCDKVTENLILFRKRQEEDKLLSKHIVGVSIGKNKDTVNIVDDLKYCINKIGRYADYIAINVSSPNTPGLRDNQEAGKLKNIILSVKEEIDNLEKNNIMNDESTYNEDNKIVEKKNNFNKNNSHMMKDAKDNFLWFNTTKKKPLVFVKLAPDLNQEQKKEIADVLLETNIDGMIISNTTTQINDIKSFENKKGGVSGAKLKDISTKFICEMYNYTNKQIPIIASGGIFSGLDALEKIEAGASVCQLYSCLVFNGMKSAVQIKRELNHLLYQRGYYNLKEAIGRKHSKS
The nature of experiment [5]: inhibition of PAO1 biofilm formation – strain PAO1, LB-PBS medium, absorbance 600 nm, primary screen (AID 1176). Note: test concentration not given here. Conditions: P. aeruginosa PAO1 growth/biofilm, A600, 12 h; higher = more signal.
Experiment [6] is described as follows: growth modulation of vineyard yeast isolate – strain RM11-1a, OD600, basal, 24 h, primary screen (AID 1177).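 Note: cultures grown under basal conditions with no added stressor; test concentration not given here.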 As to conditions: S. cerevisiae RM11-1a growth, OD600, 24 h; higher = more signal, called active from +8 up or from −8 down.
Experiment [7] can be described thus: growth of efflux-deficient E. coli DRC39 – strain DRC39, OD650, 24 h, E. coli filamentation inducers, primary screen (AID 1178).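 Note: growth measured as culture turbidity by optical density at 650 nm; test concentration not given here.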 As to conditions: E. coli DRC39 acrAB, higher = more signal, called active from +8 up or from −8 down.
Experiment [8] can be described thus: growth of efflux-deficient E. coli DRC39 – strain DRC39, OD650, 48 h, E. coli filamentation inducers, primary screen (AID 1179).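 Note: screen aims at cell division blockers that make cells filament.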 As to conditions: E. coli DRC39 delta-acrAB growth, higher = more signal, called active from +8 up or from −8 down.
A short description of experiment [9]: viability profiling in RPMI8226 myeloma cells – cell-based, resazurin fluorescence, basal, 24 h, PK04 Diversity Set, profiling panel (AID 1180).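 Note: RPMI8826 multiple myeloma cell line at 5000 cells per well; test concentration not given here.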 Conditions: higher = more signal.
Experiment [10] concerns the target E3 ubiquitin-protein ligase XIAP (Homo sapiens) (UniProt P98170). Description: small molecules binding XIAP protein – biophysical, small-molecule microarray, fluorescence 635 nm, primary screen (AID 1181).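 Note: score merges 667 nm emission and signal to noise over triplicate slides.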 Conditions: higher = more signal.

Structures are written as SMILES. Active and inactive are the calls of the source. Unless noted, the rule behind the calls is not given here.

E3 ubiquitin-protein ligase XIAP (Homo sapiens), sequence (P98170 whole entry, looked up): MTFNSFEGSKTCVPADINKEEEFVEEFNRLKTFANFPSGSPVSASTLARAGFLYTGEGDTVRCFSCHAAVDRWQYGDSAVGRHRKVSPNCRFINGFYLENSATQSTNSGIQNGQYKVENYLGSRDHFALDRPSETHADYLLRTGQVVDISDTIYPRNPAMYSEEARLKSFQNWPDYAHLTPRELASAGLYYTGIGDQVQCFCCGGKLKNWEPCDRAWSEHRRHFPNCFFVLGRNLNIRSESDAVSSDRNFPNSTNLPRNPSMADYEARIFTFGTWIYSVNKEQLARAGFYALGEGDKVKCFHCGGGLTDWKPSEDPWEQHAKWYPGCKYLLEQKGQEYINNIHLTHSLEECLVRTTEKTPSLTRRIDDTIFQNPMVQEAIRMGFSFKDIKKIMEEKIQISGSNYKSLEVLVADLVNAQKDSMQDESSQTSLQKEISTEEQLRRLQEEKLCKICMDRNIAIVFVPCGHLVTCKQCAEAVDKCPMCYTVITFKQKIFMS

Take `C=C[C@H](C)[C@@H](OC(=O)Nc1ccc(SC)cc1)c1ccc(OCCO)cc1`: the z-score in experiment [1] is -1.01; in experiment [2], -0.773 (inactive); in experiment [3], -0.715 (inactive); in experiment [5] it was 0.696 (inactive); in experiment [6] it was 1.08 (inactive); in experiment [7] it was -1.55 (inactive). Moreover, the z-score is -1.71 (inactive) in [8] and -0.894 in experiment [9]. Also, the composite z-score in experiment [4] was 0.918 (inactive); in [10], -0.208.
On to `CCOC(=O)C[C@H]1[C@H](OC(=O)c2ccc(-c3ccccc3)cc2)[C@@H](NC(=O)c2ccc(-c3ccccc3)cc2)c2cc(OCCCO)ccc2N1C(=O)c1ccccc1`, for which the z-score in experiment [1] was -0.697; in experiment [2], 1.36 (inactive); in [3] it was -1.01 (inactive); in experiment [5], 0.0307 (inactive); in experiment [6] it was 0.795 (inactive); in experiment [7] it was -0.168 (inactive). Also, the figures for the z-score in [8] and in [9] were -0.331 (inactive) and -0.967, respectively. Further, the composite z-score is -0.0085 (inactive) in [4] and 0.0766 in experiment [10].
Regarding `COCCOC(=O)N1C(=O)[C@@]2(c3cc(C#CCC(C(=O)OC)C(=O)OC)ccc31)[C@H](C(=O)N1CCc3cc(OC)c(OC)cc3C1)[C@H]1C(=O)O[C@H](c3ccccc3)[C@H](c3ccccc3)N1[C@@H]2c1ccccc1OCCO`, the z-score in experiment [1] is 1.11; in experiment [2], 1.48 (inactive); in experiment [3] it was 0.328 (inactive); in experiment [5] it was 1.68 (inactive); in experiment [6], 1.3 (inactive); in [7], 0.414 (inactive). For the same compound, the z-score in experiment [8] was -0.186 (inactive); in experiment [9] it was 0.637. The values for the composite z-score in experiment [4] and in experiment [10] were -1.23 (inactive) and -0.226, respectively.
As to `COc1cc(Cc2cc3c(c(CCc4ccccc4)n2)[Si](C(C)C)(C(C)C)O[C@H]3c2ccccc2)cc(OC)c1OC`, the z-score was -0.877 in experiment [1]; -17.2 (active) in [2]; -0.489 (inactive) in experiment [3]; 0.113 (inactive) in experiment [5]; -0.234 (inactive) in experiment [6]; -0.264 (inactive) in experiment [7]. The z-score was -0.65 (inactive) in [8] and -0.163 in experiment [9]. Further, the composite z-score in experiment [4] was -0.435 (inactive); in experiment [10] it was 0.355.
With `C=CCNC(=O)[C@H]1[C@@H]2C(=O)O[C@@H](c3ccccc3)[C@@H](c3ccccc3)N2[C@@H](c2ccc(O)cc2)[C@]12C(=O)Nc1ccccc12`, the z-score in [1] is 0.715; in experiment [2] it was -0.842 (inactive); in [3] it was 0.557 (inactive); in [5] it was 1.15 (inactive); in [6], 1.76 (inactive); in experiment [7], 0.691 (inactive). Also, the z-score in [8] was 0.975 (inactive); in [9], -1.34. Further, the figures for the composite z-score in experiment [4] and in [10] were 0.776 (inactive) and -0.144, respectively.
Regarding `COc1ccc([Si](C)(C)[C@H]2[C@H](CC(=O)N3CCC[C@H]3CO)O[C@@]3(C(=O)N(C)c4c(Br)cc(C)cc43)[C@@H]2C)cc1`, the z-score is 0.728 in experiment [1]; -0.966 (inactive) in experiment [2]; 0.968 (inactive) in [3]; 0.92 (inactive) in experiment [5]; 0.301 (inactive) in experiment [6]; 0.541 (inactive) in [7]. In addition, the z-score in experiment [8] was 0.24 (inactive); in [9], 0.235. In addition, the composite z-score in experiment [4] is -1.3 (inactive); in experiment [10] it was 1.43.
For the compound `COC(=O)[C@@]1(Cc2ccc(F)cc2)[C@H]2c3cc(C(=O)N4CCCC4)n(Cc4ccc(C(F)(F)F)nc4)c3C[C@H]2CN1C(=O)c1ccccc1`, the z-score in experiment [1] is -0.213; in [2], 1.12 (inactive); in experiment [3], -1.23 (inactive); in experiment [5], -0.691 (inactive); in experiment [6], 1.09 (inactive); in experiment [7], -0.83 (inactive). In addition, the values for the z-score in experiment [8] and in experiment [9] were 0.0871 (inactive) and -1.11, respectively. The figures for the composite z-score in [4] and in experiment [10] were -0.456 (inactive) and 0.153, respectively.
Take `CCOC(=O)C[C@H]1[C@H](OC(=O)Cc2ccc3c(c2)OCO3)[C@@H](NC(=O)CC(C)C)c2cc(OCCCO)ccc2N1C(=O)c1ccc2ccccc2n1`: the z-score in [1] was 0.0081; in [2], -1.8 (inactive); in experiment [3], -0.0432 (inactive); in experiment [5], -1.53 (inactive); in [6] it was -0.0738 (inactive); in experiment [7], 0.57 (inactive). Besides, the z-score in experiment [8] was -0.0185 (inactive); in [9], -0.255. Further, the figures for the composite z-score in [4] and in experiment [10] were -1.94 (inactive) and 0.514, respectively.
In the case of `CC1C2C(CCCO)=CC(C3C(=O)N(C)C(=O)C23)N1Cc1cccc(OC(F)(F)F)c1` (stereo not given), the z-score in experiment [1] was -1.25; in experiment [2], -2.02 (inactive); in experiment [3] it was -0.244 (inactive); in experiment [5], -0.0099 (inactive); in experiment [6], 0.481 (inactive); in [7] it was 0.224 (inactive). In addition, the z-score in experiment [8] was -0.0843 (inactive); in experiment [9] it was -0.278. In addition, the composite z-score was 0.131 (inactive) in [4] and 0.245 in experiment [10].
As to `CN1C(=O)C2CC=C(C3=CCO[C@@H]3[C@H]3CCCN3S(=O)(=O)c3ccccc3[N+](=O)[O-])CC2C1=O` (stereo not given in full), the z-score is 0.277 in experiment [1]; 0.175 (inactive) in experiment [2]; -0.354 (inactive) in [3]; 0.425 (inactive) in experiment [5]; 0.0123 (inactive) in [6]; 0.527 (inactive) in experiment [7]. Moreover, the z-score in experiment [8] is 0.189 (inactive); in experiment [9], 0.0213. Also, the composite z-score in experiment [4] is -0.912 (inactive); in experiment [10], -0.187.
In the case of `[N-]=[N+]=Nc1ccccc1C[C@]1(C(=O)N2CCCCC2)N=C(c2ccc(OCCCO)cc2)O[C@H]1c1ccccc1`, the z-score was -0.256 in experiment [1]; -1.04 (inactive) in experiment [2]; -2.4 (inactive) in experiment [3]; 0.522 (inactive) in experiment [5]; 0.864 (inactive) in [6]; 0.463 (inactive) in experiment [7]. For the same compound, the z-score in experiment [8] is 0.647 (inactive); in [9] it was -2.06. Besides, the results for the composite z-score in experiment [4] and in [10] were -0.343 (inactive) and -0.102, respectively.
On to `C=C(COC)C(=O)CC[C@H](OC(C)=O)c1ccc(CO)o1`, for which the z-score in experiment [1] was 0.815; in experiment [2], -0.111 (inactive); in experiment [3], 0.324 (inactive); in experiment [5] it was -0.517 (inactive); in [6], -1.28 (inactive); in experiment [7], 0.581 (inactive). In addition, the z-score in experiment [8] was 0.117 (inactive); in [9], 0.875. The composite z-score in experiment [4] was -1.28 (inactive); in experiment [10] it was 0.194.
